# Test results reported in article PMC7862700, “An all-to-all approach to the identification of sequence-specific readers for epigenetic DNA modifications on cytosine”.
# What was measured:
# Test in all cases: DAPPL (digital affinity profiling via proximity ligation, sequencing); 10 mM Tris-HCl pH 7.5, 50 mM NaCl, 1 mM DTT, 4% glycerol, room temperature, 30 min; GST-TFs on glutathione beads, 16-mer random dsDNA library, 0.1% formaldehyde crosslink after washing; high values mean tight binding
# Conditions in all cases: protein: recombinant; tags: N-terminal GST; dsDNA, one strand shown
# FLI1 = target: T1, FLI1 (Homo sapiens, UniProt Q01543 1-452)
# T1 sequence: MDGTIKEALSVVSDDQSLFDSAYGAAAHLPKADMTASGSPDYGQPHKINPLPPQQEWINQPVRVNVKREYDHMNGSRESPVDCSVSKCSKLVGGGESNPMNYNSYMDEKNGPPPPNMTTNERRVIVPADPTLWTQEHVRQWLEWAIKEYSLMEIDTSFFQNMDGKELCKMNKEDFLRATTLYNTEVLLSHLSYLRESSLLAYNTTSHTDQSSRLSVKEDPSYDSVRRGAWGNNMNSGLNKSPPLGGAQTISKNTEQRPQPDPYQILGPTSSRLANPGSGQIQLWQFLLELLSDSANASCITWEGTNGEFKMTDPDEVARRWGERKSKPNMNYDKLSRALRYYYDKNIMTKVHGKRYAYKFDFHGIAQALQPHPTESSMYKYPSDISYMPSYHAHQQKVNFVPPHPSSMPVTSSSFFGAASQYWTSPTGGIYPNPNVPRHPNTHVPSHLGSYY
# In short: (§1)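 Binding signal is given per hexamer as its read frequency for a factor divided by its frequency in the tag-only sample. GST-fused human transcription factors were expressed in yeast, captured on glutathione beads, barcoded with DNA and pooled with that sample, then incubated with 200 nmole of a 16-mer random double-stranded DNA library in Tris/NaCl/DTT/glycerol buffer for 30 min at room temperature. The pools were then washed, crosslinked, proximity-ligated, amplified by PCR and sequenced on an Illumina NextSeq500.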
# ELK1 = target: T2, ELK1 (Homo sapiens, UniProt P19419 1-428)
# T2 sequence: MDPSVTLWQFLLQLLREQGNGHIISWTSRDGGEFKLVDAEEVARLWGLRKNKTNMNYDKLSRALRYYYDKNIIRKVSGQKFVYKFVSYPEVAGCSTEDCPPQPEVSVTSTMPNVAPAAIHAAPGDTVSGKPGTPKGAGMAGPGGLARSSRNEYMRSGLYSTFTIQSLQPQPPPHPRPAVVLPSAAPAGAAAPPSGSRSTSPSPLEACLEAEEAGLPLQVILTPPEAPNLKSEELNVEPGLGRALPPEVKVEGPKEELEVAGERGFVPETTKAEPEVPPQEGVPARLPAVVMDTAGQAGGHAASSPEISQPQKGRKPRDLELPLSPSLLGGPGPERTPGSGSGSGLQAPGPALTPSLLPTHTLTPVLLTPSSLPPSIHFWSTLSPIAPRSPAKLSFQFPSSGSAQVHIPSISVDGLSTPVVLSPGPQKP
# In short: as §1
# GABPA = target: T3, GABPA (Homo sapiens, UniProt Q06546 1-454)
# T3 sequence: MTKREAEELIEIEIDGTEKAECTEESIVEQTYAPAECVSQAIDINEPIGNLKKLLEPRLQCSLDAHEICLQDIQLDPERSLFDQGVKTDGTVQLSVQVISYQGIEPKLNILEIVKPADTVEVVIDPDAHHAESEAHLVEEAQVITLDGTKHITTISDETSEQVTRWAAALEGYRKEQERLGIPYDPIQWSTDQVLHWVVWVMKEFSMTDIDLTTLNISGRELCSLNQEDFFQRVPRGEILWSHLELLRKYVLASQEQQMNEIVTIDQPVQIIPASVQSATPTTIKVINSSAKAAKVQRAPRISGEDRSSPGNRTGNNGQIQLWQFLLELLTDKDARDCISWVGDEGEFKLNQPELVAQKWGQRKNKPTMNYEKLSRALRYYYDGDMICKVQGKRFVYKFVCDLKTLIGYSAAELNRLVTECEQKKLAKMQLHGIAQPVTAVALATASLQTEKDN
# In short: as §1
# ERG = target: T4, ERG (Homo sapiens, UniProt P11308 1-479)
# T4 sequence: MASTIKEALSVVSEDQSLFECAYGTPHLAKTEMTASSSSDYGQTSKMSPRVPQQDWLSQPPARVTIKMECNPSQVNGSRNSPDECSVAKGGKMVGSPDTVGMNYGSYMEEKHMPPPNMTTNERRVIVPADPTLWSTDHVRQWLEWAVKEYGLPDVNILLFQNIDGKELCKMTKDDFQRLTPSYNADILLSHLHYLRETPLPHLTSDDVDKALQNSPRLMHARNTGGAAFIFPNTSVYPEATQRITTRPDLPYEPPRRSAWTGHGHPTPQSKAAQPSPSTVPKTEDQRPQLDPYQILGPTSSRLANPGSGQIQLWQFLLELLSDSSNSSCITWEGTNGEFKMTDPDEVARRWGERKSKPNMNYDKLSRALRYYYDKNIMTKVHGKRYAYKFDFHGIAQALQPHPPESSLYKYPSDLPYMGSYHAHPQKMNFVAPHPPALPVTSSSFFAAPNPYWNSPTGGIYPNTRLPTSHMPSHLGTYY
# In short: as §1
# ELF1 = ELF1 (Homo sapiens, UniProt P32519 1-619)
# In short: as §1
# EHF = target: T5, EHF (Homo sapiens, UniProt Q9NZC4 1-300)
# T5 sequence: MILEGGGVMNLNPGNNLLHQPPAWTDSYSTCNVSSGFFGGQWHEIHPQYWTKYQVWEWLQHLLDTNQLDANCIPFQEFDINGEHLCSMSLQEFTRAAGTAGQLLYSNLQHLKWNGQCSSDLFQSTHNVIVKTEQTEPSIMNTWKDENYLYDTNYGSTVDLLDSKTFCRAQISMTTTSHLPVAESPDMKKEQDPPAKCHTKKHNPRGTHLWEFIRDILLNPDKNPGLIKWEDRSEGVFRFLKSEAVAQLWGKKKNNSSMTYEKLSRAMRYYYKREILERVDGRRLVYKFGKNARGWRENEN
# In short: as §1
# SPI1 = SPI1 (Homo sapiens, UniProt P17947 1-270)
# In short: as §1
# SPIB = SPIB (Homo sapiens, UniProt Q01892 1-262)
# In short: as §1
# ELK3 = target: T6, ELK3 (Homo sapiens, UniProt P41970 1-407)
# T6 sequence: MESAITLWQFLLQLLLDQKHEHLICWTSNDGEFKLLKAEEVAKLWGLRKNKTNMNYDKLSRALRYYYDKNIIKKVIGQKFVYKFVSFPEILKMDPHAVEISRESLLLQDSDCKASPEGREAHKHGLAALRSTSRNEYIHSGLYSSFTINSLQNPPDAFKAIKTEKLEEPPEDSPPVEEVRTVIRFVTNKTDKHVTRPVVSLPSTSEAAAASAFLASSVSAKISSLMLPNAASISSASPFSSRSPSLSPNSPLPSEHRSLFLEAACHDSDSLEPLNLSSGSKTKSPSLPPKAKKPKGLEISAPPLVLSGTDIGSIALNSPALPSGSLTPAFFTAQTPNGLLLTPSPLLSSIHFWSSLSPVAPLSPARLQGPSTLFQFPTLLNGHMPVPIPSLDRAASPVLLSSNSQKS
# In short: as §1
# FEV = target: T7, FEV (Homo sapiens, UniProt Q99581 1-238)
# T7 sequence: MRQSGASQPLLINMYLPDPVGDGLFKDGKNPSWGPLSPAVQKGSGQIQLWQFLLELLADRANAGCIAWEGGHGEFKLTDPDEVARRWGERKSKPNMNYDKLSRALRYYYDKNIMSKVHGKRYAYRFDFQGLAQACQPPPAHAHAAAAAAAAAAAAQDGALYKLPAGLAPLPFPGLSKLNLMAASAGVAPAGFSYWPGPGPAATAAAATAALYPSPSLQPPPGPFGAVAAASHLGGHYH
# In short: as §1
# ETV5 = ETV5 (Homo sapiens, UniProt P41161 1-510)
# In short: as §1
# SPIC = target: T8, SPIC (Homo sapiens, UniProt Q8N5J4 1-248)
# T8 sequence: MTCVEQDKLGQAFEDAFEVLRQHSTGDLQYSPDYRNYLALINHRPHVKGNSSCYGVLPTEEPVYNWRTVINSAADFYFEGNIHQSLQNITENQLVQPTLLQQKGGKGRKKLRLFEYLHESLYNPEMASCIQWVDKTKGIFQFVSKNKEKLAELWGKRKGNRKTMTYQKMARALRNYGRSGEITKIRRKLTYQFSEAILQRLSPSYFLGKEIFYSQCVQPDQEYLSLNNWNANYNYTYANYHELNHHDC
# In short: as §1
# ELF4 = ELF4 (Homo sapiens, UniProt Q99607 1-663)
# In short: as §1
# ELK4 = target: T9, ELK4 (Homo sapiens, UniProt P28324-2 1-405)
# T9 sequence: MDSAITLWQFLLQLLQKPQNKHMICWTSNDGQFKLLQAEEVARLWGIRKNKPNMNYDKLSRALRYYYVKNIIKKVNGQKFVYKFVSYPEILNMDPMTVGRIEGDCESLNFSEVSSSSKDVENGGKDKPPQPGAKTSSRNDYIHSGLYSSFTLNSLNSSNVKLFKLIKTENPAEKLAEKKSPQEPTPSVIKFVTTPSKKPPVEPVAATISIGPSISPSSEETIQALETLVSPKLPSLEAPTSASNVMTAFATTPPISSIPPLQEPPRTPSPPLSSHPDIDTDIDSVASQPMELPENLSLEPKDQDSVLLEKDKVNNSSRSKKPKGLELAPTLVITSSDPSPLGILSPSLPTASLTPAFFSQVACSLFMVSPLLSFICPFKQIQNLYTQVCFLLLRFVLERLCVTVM
# In short: as §1
# ETV2 = target: T10, ETV2 (Homo sapiens, UniProt O00321 1-342)
# T10 sequence: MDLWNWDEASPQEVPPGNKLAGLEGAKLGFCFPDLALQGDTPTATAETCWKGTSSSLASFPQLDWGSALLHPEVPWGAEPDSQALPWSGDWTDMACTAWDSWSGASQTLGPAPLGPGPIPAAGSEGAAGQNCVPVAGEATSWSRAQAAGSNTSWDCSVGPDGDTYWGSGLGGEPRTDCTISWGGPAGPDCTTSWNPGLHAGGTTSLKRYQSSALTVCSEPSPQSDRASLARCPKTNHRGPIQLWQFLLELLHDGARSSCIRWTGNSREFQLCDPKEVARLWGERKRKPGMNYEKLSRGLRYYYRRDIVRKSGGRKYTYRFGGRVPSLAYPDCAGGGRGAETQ
# In short: as §1
# ELF3 = target: T11, ELF3 (Homo sapiens, UniProt P78545 1-371)
# T11 sequence: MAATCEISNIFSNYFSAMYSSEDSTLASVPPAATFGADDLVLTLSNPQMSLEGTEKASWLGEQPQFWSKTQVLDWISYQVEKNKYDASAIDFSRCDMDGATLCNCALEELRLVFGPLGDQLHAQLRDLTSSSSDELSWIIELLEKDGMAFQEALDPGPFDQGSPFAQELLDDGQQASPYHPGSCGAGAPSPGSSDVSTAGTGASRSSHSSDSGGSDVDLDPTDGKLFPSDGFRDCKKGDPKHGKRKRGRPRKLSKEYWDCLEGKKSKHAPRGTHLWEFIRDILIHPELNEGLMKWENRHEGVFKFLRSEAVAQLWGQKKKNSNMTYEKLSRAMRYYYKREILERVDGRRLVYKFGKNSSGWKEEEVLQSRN
# In short: as §1
# ETV1 = ETV1 (Homo sapiens, UniProt P50549 1-477)
# In short: as §1
# SPIB, sequence (Q01892 whole entry): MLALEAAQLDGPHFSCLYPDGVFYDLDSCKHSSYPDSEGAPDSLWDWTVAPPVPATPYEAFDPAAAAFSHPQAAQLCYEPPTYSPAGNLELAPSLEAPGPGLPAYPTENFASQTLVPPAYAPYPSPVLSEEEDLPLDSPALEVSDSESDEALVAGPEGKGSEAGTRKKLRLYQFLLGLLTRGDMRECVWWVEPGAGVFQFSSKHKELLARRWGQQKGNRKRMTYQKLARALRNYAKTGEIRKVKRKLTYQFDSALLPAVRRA
# ELF1, sequence (P32519 whole entry): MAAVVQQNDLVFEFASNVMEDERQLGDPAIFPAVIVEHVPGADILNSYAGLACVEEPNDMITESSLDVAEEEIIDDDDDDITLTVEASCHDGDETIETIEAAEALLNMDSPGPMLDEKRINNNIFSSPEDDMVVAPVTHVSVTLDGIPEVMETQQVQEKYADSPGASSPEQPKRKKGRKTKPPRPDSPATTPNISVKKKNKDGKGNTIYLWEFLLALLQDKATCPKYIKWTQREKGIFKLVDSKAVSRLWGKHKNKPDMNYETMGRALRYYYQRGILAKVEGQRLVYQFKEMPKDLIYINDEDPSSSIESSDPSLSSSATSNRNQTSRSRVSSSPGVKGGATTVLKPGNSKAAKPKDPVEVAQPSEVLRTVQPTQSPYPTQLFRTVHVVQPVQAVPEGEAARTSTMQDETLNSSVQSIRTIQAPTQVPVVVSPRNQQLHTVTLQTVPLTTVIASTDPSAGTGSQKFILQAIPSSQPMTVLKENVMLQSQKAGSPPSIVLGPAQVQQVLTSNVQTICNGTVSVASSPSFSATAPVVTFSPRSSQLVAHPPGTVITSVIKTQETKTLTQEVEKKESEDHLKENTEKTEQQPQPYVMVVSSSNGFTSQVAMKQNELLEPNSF
# ELF4, sequence (Q99607 whole entry): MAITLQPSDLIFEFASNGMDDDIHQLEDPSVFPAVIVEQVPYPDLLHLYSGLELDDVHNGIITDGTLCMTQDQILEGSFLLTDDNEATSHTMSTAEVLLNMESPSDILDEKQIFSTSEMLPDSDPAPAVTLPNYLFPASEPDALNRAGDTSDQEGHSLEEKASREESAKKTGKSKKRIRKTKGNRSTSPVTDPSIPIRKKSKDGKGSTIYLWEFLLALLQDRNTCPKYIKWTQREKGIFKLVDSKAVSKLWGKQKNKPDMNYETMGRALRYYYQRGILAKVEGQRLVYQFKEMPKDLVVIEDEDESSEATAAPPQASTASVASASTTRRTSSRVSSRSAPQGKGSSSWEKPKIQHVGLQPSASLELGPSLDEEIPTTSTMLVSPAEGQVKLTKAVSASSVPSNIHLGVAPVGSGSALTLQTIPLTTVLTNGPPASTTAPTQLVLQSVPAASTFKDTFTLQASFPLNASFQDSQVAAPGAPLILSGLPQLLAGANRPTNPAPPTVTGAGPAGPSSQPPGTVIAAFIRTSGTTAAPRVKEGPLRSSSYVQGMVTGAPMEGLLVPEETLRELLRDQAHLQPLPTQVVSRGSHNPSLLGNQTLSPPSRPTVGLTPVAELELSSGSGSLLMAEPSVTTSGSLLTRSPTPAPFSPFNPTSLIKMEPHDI
# ETV1, sequence (P50549 whole entry): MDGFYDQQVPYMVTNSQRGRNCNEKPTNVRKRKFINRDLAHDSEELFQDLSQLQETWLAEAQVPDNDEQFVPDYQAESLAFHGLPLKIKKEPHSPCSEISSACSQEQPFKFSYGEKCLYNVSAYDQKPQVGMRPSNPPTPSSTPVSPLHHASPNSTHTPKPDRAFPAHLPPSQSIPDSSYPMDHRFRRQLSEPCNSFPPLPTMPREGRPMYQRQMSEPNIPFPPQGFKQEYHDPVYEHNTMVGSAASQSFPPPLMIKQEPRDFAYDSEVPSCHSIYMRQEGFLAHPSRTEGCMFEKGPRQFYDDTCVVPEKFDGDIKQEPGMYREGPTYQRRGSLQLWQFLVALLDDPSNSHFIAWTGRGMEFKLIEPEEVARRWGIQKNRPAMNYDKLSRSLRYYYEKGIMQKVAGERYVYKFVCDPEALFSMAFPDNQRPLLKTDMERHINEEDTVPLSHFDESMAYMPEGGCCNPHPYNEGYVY
# ETV5, sequence (P41161 whole entry): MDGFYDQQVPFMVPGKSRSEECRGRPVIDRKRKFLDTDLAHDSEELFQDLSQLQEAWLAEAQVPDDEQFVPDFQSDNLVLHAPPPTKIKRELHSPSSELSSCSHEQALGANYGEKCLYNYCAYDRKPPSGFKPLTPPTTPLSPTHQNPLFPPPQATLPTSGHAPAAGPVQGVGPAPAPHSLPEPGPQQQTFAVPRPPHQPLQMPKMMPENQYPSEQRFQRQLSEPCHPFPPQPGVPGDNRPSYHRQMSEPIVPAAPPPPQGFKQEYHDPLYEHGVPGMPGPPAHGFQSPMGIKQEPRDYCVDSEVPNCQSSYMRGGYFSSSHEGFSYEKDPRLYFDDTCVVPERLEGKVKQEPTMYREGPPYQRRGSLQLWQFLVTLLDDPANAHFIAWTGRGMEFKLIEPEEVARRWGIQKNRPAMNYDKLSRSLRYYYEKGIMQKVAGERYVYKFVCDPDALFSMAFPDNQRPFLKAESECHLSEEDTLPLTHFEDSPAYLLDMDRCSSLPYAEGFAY
Sequence,binding signal (FLI1),binding signal (ELK1),binding signal (GABPA),binding signal (ERG),binding signal (ELF1),binding signal (EHF),binding signal (SPI1),binding signal (SPIB),binding signal (ELK3),binding signal (FEV),binding signal (ETV5),binding signal (SPIC),binding signal (ELF4),binding signal (ELK4),binding signal (ETV2),binding signal (ELF3),binding signal (ETV1)
CACTAC,"1.38 fold enrichment (6-mer frequency, TF over GST control)","1.37 fold enrichment (6-mer frequency, TF over GST control)","1.36 fold enrichment (6-mer frequency, TF over GST control)","1.31 fold enrichment (6-mer frequency, TF over GST control)","1.33 fold enrichment (6-mer frequency, TF over GST control)","1.28 fold enrichment (6-mer frequency, TF over GST control)","1.17 fold enrichment (6-mer frequency, TF over GST control)","1.36 fold enrichment (6-mer frequency, TF over GST control)","1.27 fold enrichment (6-mer frequency, TF over GST control)","1.35 fold enrichment (6-mer frequency, TF over GST control)","1.3 fold enrichment (6-mer frequency, TF over GST control)","1.14 fold enrichment (6-mer frequency, TF over GST control)","1.27 fold enrichment (6-mer frequency, TF over GST control)","1.37 fold enrichment (6-mer frequency, TF over GST control)","1.34 fold enrichment (6-mer frequency, TF over GST control)","1.3 fold enrichment (6-mer frequency, TF over GST control)","1.21 fold enrichment (6-mer frequency, TF over GST control)"
TACCGG,"1.52 fold enrichment (6-mer frequency, TF over GST control)","1.55 fold enrichment (6-mer frequency, TF over GST control)","1.52 fold enrichment (6-mer frequency, TF over GST control)","1.77 fold enrichment (6-mer frequency, TF over GST control)","1.53 fold enrichment (6-mer frequency, TF over GST control)","1.67 fold enrichment (6-mer frequency, TF over GST control)","1.43 fold enrichment (6-mer frequency, TF over GST control)","1.61 fold enrichment (6-mer frequency, TF over GST control)","1.56 fold enrichment (6-mer frequency, TF over GST control)","2.1 fold enrichment (6-mer frequency, TF over GST control)","1.68 fold enrichment (6-mer frequency, TF over GST control)","1.43 fold enrichment (6-mer frequency, TF over GST control)","1.51 fold enrichment (6-mer frequency, TF over GST control)","1.4 fold enrichment (6-mer frequency, TF over GST control)","1.5 fold enrichment (6-mer frequency, TF over GST control)","1.78 fold enrichment (6-mer frequency, TF over GST control)","1.73 fold enrichment (6-mer frequency, TF over GST control)"
